hNpr1 antagonist – Natriuretic polypeptide receptor (hNpr1) antagonism - Primary qHTS | Potency, µM (titrated, usually from 46.3 µM), most hits filed as inhibitors | 76,000 tested, 1.6% active | HEK293 hNpr1 GloSensor cGMP, ANP-stimulated luminescence; calls by dose curve; also: nearly all actives have a fitted effect of over 60% in size
Target sequence (P16066 whole entry, looked up): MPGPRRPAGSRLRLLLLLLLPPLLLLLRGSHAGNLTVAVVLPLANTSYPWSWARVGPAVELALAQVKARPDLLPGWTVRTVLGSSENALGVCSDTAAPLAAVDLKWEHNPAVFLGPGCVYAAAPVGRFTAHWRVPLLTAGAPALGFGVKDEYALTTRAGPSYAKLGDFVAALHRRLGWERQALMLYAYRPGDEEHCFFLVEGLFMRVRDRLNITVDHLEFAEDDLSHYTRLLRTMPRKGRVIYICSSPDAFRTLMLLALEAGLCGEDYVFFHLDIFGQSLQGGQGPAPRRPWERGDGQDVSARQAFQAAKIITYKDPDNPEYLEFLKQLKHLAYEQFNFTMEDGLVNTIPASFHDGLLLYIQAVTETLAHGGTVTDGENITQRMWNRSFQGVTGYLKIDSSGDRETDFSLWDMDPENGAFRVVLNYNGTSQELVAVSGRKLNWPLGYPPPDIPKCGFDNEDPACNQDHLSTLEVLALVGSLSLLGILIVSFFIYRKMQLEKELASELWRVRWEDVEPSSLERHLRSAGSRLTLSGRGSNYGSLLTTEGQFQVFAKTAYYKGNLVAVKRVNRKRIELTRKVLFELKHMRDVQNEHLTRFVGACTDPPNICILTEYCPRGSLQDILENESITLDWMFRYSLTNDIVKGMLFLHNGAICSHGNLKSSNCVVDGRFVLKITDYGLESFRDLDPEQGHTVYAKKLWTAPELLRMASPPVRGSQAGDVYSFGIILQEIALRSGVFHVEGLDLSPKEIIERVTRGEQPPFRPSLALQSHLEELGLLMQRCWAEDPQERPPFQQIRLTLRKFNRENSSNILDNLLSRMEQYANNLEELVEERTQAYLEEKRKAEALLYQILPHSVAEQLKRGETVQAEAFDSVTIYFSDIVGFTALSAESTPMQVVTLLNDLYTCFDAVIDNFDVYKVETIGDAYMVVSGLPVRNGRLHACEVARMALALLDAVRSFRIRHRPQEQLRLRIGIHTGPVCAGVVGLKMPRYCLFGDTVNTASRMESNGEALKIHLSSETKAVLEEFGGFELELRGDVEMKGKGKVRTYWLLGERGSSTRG
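Compound pre-incubated 30 min at room temperature on GloSensor-loaded HEK293 cells stably carrying hNpr1 and the pGS-40F cGMP biosensor. Stimulation uses hNppA at 0.1 nM final; luminescence is taken at baseline and 20 min post-agonist.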
Luciferase inh – Firefly luciferase inhibition profiling of diverse chemical library using quantitative high-throughput screening. AID 1347043, 2019. Potency, µM (doses to about 115 µM), hits mostly inhibitors. 76,000 tested, 2.5% active. Luciferin 4-monooxygenase (Photinus pyralis), P08659. purified P. pyralis luciferase, luminescence, biochemical; also: nearly all actives have a fitted effect of over 65% in size
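Luminescence read by CCD imaging after purified firefly luciferase (10nM final) was added to substrate buffer holding 10uM D-luciferin and 10uM ATP, pH 7.5, pre-dosed with compound.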
HEK293 tox – Cytotoxic Profiling in HEK 293 Cell Line of Diverse Libraries Using Quantitative High-Throughput Screening | HEK 293 viability, ATP luminescence (CellTiter-Glo), 48-72 h | Potency, µM (titrated, usually from 115 µM), most hits filed as inhibitors | 94,000 tested, 6.6% active | AID 1345083, 2018; also: nearly all actives have a fitted effect of over 60% in size
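Cytotoxicity was scored by loss of ATP-coupled luminescence (CellTiter-Glo) in HEK 293 cells. Compound treatment ran 48 or 72 hr at 37 degree Celsius, 5% CO2, 95% humidity.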
GPT2 inh – Primary qHTS assay for inhibitors of Glutamate pyruvate transaminase 2 (GPT2); Alanine aminotransferase 2 (Homo sapiens), Q8TD30; Recombinant GPT2, coupled pyruvate oxidase/HRP Amplex Red fluorescence; Potency, µM (series often up to 57.7 µM), most hits filed as inhibitors; 100,000 tested, 0.25% active; AID 1671188, 2021; also: nearly all actives have a fitted effect of over 60% in size
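Inhibition is scored from Amplex Red fluorescence generated when pyruvate oxidase and HRP act on pyruvate released by GPT2. Reactions contain 10ng/uL enzyme, 250uM a-KG and 2mM L-alanine and run 30 min at room temperature.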
3T3 cytotox – Cytotoxic Profiling in NIH 3T3 Cell Line of Diverse Libraries Using Quantitative High-Throughput Screening | NIH 3T3 viability, CellTiter-Glo ATP luminescence, 48-72 h | Potency, µM (top dose mostly 96.7 µM), hits mostly inhibitors | 94,000 tested, 4.3% active; also: nearly all actives have a fitted effect of over 55% in size
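First NIH 3T3 cells are plated at 400 cells/well; next compound is pinned in; then plates incubate 48 or 72 hr at 37 °C; finally CellTiter-Glo is added and luminescence read after 10 min.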
Numbers stand for hits; 0 = inactive; ? = inconclusive; - = not tested or not shown. Hits are enriched below; roughly 10% of the tested compounds scored in any of these assays. Unless noted, calls follow the shape of the dose curve; as a rule, active = well fitted curve in the direction sought with a large enough effect; inconclusive = small, poorly fitted or top-dose-only effect, or another doubt; inactive = no such curve, though single readings can be large; an effect the other way counts as inactive or inconclusive.

SMILES	hNpr1 antagonist	Luciferase inh	HEK293 tox	GPT2 inh	3T3 cytotox
COc1ccccc1-c1ccc2ncn(C3CC3)c(=O)c2n1	0	0	0	0	?
Cc1ccc(-c2nocc2CCC(=O)NCc2cccc(Br)c2)cc1	0	0	?	0	?
COC(=O)[C@@H]1Cc2c([nH]c3ccccc23)[C@H]2C[C@@H](NCCO)C[C@@H](c3ccccc3F)N21	0	0	40µM	0	28µM
O=C1NC2(CCCN(CC3CCCCC3)C2)Oc2ccccc21 (configuration not stated)	0	0	?	0	?
COCCN1CCNc2nc(COc3ccccc3OC(F)(F)F)n(Cc3ccccc3)c2C1=O	0	0	?	0	?
FC(F)(F)c1cccc(Nc2cnc3ccc(N4CCOCC4)nn23)c1	?	0	89µM	?	?
O=C(c1ccccc1F)N1CCN(c2cc(-c3ccc(F)cc3)[nH]n2)CC1	?	0	?	0	?
c1ccc(CCN2CCNc3cc(NCc4cccnc4)ncc3C2)cc1	0	0	50µM	0	50µM
O=C1[C@@H]2C[C@@H](CN2C2COC2)Oc2ccccc2N1Cc1ccc(OC(F)(F)F)cc1	0	0	100µM	?	?
CC(C)N1Cc2cc(C(=O)NC3CCN(Cc4ccccc4)CC3)sc2C1	0	0	?	?	?
O=c1cc(-c2cnccn2)oc2c(-c3cn[nH]c3)nccc12	0	0	0	0	?
COc1ccccc1NC(=O)Cn1c(=O)n(-c2ccccc2)c(=O)c2c1cc(C)n2C	0	0	0	0	0
COc1ccccc1OCCNC(=O)C1CCN(C(=O)N2CC3CC(C2)[C@H]2CCCC(=O)N2C3)CC1 (some centres not stated)	0	0	0	0	0
CN(C)C(=O)C1CCCN(c2nc3ncccc3o2)C1 (configuration not stated)	0	0	0	0	0
Cc1noc(C)c1-c1cc2c(cc(-c3ccccc3)n2C)c(-c2cccnc2)n1	0	0	?	?	?
N#Cc1cccc(CN2CCc3ncc(C(=O)NCCOc4ccccc4)n3CC2)c1	?	0	28µM	0	28µM
CC1=C[C@@H](CNC2CCOCC2)[C@H](C(C)C)C[C@H]1Cc1nc2ccc(Cl)cc2[nH]1	0	0	?	?	100µM
COc1ccc(C(=O)Nc2ccc(C(O)[C@H]3COCC(=O)N3CC(C)C)cc2)cc1 (some centres not stated)	0	25µM	?	0	0
CN(C)Cc1cc(CC2(NCc3ccccc3Cl)COC2)no1	0	0	0	0	0
COc1cccc(C(=O)N2CCC3(C2)C(=O)N(CCc2ccccc2)c2ccccc23)c1 (configuration not stated)	0	0	45µM	0	?
COc1ccccc1-c1ccc(CN2CCC(N[S+](=O)([O-])c3ccccc3)C2)cc1 (configuration not stated)	-	-	35µM	-	32µM
O=C(CN1C(=O)NC(c2ccc(Cl)cc2)C2=C1COC2=O)NCCc1ccc(Cl)cc1 (configuration not stated)	0	0	44.7µM	?	?
COC(=O)N(C)C1CCCc2ccccc21 (configuration not stated)	0	0	?	?	0
CC1Cc2cc(C(=O)N3CCC4(CCC(=O)N(C)C4)CC3)ccc2O1 (configuration not stated)	0	0	0	0	0
CCCN1CC2(CCN(C(=O)c3ccc(C)nc3)CC2)CC1C(=O)O (configuration not stated)	0	0	0	0	0
CN1CCN(c2ccc3ncc(Nc4ccc(F)cc4)n3n2)CC1	0	0	112µM	?	100µM

Source: PubChem BioAssay (National Center for Advancing Translational Sciences (NCATS))
